Several values for one entry are separate records, joined by “and”; a condition that tells them apart may be missing. Identical values can stand only once. Unmarked numbers belong to inactive results. Results filed as inconclusive are left out. Where a call stands in place of a potency, no number is given. Activity calls are given as the source filed them. Unless noted, the call rests on the fitted dose curve; in most records, active means well fitted curve in the direction sought with a large enough effect in the repeat runs; inconclusive means weak or mixed curves; inactive means no such curve, though single readings can be large; an effect the other way counts as inactive or inconclusive.
What was measured:
[1] = biological target: Thyrotropin receptor (Homo sapiens) (UniProt P16473); assay: qHTS assay to identify small molecule agonists of the thyroid stimulating hormone receptor (TSHR) signaling pathway (AID 1224843; calls by dose curve; further: nearly all actives have a fitted effect of over 45% in size; further: potency means the concentration at half of the fitted maximal effect)
Chain of Thyrotropin receptor (Homo sapiens) (P16473 whole entry, looked up): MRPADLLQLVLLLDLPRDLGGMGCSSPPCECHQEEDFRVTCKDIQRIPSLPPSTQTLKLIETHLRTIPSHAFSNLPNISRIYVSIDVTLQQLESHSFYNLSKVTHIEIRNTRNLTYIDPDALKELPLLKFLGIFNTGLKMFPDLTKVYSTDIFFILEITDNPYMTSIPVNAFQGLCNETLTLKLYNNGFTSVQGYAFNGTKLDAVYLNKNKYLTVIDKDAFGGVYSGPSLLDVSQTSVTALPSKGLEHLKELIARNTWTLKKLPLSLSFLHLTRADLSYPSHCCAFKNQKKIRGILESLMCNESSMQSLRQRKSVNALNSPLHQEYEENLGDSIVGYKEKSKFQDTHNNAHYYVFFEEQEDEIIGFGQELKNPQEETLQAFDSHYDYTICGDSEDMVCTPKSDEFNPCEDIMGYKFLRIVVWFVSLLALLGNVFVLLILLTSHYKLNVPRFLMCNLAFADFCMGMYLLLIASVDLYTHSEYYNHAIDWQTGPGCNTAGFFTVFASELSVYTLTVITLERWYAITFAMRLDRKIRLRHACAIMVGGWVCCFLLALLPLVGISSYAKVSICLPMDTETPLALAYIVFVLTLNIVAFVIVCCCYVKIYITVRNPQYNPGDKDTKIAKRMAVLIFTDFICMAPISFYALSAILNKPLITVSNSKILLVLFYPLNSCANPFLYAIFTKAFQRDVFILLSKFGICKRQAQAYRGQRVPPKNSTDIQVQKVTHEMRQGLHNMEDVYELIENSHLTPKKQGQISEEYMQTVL
Procedure, shortened: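 Steps: seed 800 TSHR-HEK293 cells per well; add test compound and hold 30 min at ambient temperature; dispense cAMP-d2 then anti-cAMP cryptate; incubate 1 h at ambient; measure fluorescence intensity.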

[2] = qHTS assay to identify small molecule agonists of the hypoxia (HIF-1) signaling pathway - cell viability counter screen (AID 1224844; calls by dose curve; further: nearly all actives have a fitted effect of over 50% in size; further: potency means the concentration at half of the fitted maximal effect)
Procedure, shortened: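 ME-180 HRE-bla cells, 2,000/well, 0.5% dialyzed FBS; 5 hr settle, 17 hr compound at 37C/5% CO2; CCF4-AM reporter read first, then CellTiter-Glo luminescence after 30 min RT.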

[3] = qHTS assay to identify small molecule agonists of H2AX (AID 1224845; active means well fitted activation curve with a large enough effect in the signal ratio in the repeat runs, not every such curve was filed as active; the % refers to the signal ratio)
Procedure, shortened: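 Wild-type CHO-K1 cells, plated overnight, exposed 3hr at 37C to 15 concentrations (0.76% DMSO final). Lysed, then HTRF anti-pH2AX (S139) cryptate and anti-H2AX-d2 antibodies, 24 hr room temperature; 665/620 nm emission read.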

[4] = qHTS assay to identify small molecule agonists of H2AX - cell viability counter screen (AID 1224847; calls by dose curve; further: nearly all actives have a fitted effect of over 30% in size; further: potency means the concentration at half of the fitted maximal effect)
Procedure, shortened: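 Cytotoxicity counter screen in wild-type CHO-K1 cells: a 3 hr compound treatment at 37C across 15 concentrations, followed by CellTiter-Glo luminescence to gauge viable cells.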

[5] = qHTS RealTime-Glo MT Cell Viability Assay in HepG2 cells - 24 hour (AID 1224867); further: nearly all actives have a fitted effect of over 50% in size; further: potency means the concentration at half of the fitted maximal effect
Procedure, shortened: (§1)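 Tox21 10K library screened in qHTS format on HepG2 cells carrying RealTime-Glo reagents. Compounds were added after a 5 h preincubation, and the luminescent signal from continuous culture was measured repeatedly during 40 h treatment.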

[6] = qHTS RealTime-Glo MT Cell Viability Assay in HEK293 cells - 32 hour (AID 1224868); further: nearly all actives have a fitted effect of over 50% in size; further: potency means the concentration at half of the fitted maximal effect
Procedure, shortened: (§2)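 Luminescence generated by NanoLuc from substrate produced by living HEK293 cells served as the viability signal. Each value reflects the reading at its stated time point during continuous 40 h compound exposure at 37 C.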

[7] = A CellTox Green Cytotoxicity Assay to monitor cytotoxicity in HEK293 cells - 0 hour (AID 1224869); further: nearly all actives have a fitted effect of over 50% in size
Procedure, shortened: (§3)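 Nonlytic real-time cytotoxicity: HEK293 + CellTox Green reagent plated, 5 h preincubation, pintool compound addition (23 nL in DMSO), 37 C for 40 h, fluorescence measured at successive time points.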

[8] = qHTS RealTime-Glo MT Cell Viability Assay in HepG2 cells - 40 hour (AID 1224870); further: nearly all actives have a fitted effect of over 50% in size; further: potency means the concentration at half of the fitted maximal effect
Procedure, shortened: (§4)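 HepG2 cells (600/well) mixed with RealTime-Glo MT reagent, settled 5 h at 37 C/5% CO2 before compound addition. Nonlytic NanoLuc luminescence from viable-cell prosubstrate reduction read repeatedly during 40 h treatment at 37 C.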

[9] = A CellTox Green Cytotoxicity Assay to monitor cytotoxicity in HEK293 cells - 40 hour (AID 1224871); further: nearly all actives have a fitted effect of over 45% in size; further: potency means the concentration at half of the fitted maximal effect
Procedure, shortened: as §3

[10] = qHTS RealTime-Glo MT Cell Viability Assay in HEK293 cells - 16 hour (AID 1224872); further: nearly all actives have a fitted effect of over 50% in size; further: potency means the concentration at half of the fitted maximal effect
Procedure, shortened: as §2

[11] = qHTS RealTime-Glo MT Cell Viability Assay in HepG2 cells - 8 hour (AID 1224873); further: nearly all actives have a fitted effect of over 55% in size; further: potency means the concentration at half of the fitted maximal effect
Procedure, shortened: as §4

[12] = qHTS RealTime-Glo MT Cell Viability Assay in HEK293 cells - 40 hour (AID 1224874); conditions: RealTime-Glo luminescence; max response: hits give low values; further: nearly all actives have a fitted effect of over 50% in size; further: potency means the concentration at half of the fitted maximal effect
Procedure, shortened: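 Cells were seeded together with NanoLuc luciferase and a prosubstrate that viable cells reduce to a luciferase substrate. After a 5 h incubation at 37 C/5% CO2, compounds were added and luminescence was measured repeatedly during 40 h of treatment.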

[13] = A CellTox Green Cytotoxicity Assay to monitor cytotoxicity in HEK293 cells - 24 hour (AID 1224875); further: nearly all actives have a fitted effect of over 45% in size; further: potency means the concentration at half of the fitted maximal effect
Procedure, shortened: as §3

[14] = A CellTox Green Cytotoxicity Assay to monitor cytotoxicity in HepG2 cells - 16 hour (AID 1224876); further: nearly all actives have a fitted effect of over 45% in size; further: potency means the concentration at half of the fitted maximal effect
Procedure, shortened: (§5)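 Read-out is fluorescence of a cyanine dye excluded from live cells that stains DNA of dead HepG2 cells, with signal proportional to cytotoxicity. Plates were read at 0, 8, 16, 24, 32 and 40 h after compound addition.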

[15] = A CellTox Green Cytotoxicity Assay to monitor cytotoxicity in HepG2 cells - 24 hour (AID 1224878); further: nearly all actives have a fitted effect of over 45% in size; further: potency means the concentration at half of the fitted maximal effect
Procedure, shortened: as §5

[16] = A CellTox Green Cytotoxicity Assay to monitor cytotoxicity in HepG2 cells - 40 hour (AID 1224879); further: nearly all actives have a fitted effect of over 40% in size; further: potency means the concentration at half of the fitted maximal effect
Procedure, shortened: as §5

[17] = qHTS RealTime-Glo MT Cell Viability Assay in HepG2 cells - 32 hour (AID 1224877); further: nearly all actives have a fitted effect of over 55% in size; further: potency means the concentration at half of the fitted maximal effect
Procedure, shortened: as §1

[18] = qHTS assay to identify small molecule agonists of the estrogen related receptor (ERR) signaling pathway from Tox21 library (AID 1224849; calls by dose curve; further: nearly all actives have a fitted effect of over 15% in size); conditions: ERR reporter cell line, ONE-Glo luciferase, 18 h; at 92.4 µM (top of the series) unless noted
Procedure, shortened: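 ERR cells, 6 h pre-incubation 37 C/5% CO2; cpd in DMSO pinned; 18 h 37 C; ONE-Glo added, 30 min RT; luminescence read. Agonist mode, qHTS.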

[19] = qHTS assay to identify small molecule agonists of the hypoxia (HIF-1) signaling pathway (AID 1224846; active means well fitted activation curve with a large enough effect in the signal ratio in the repeat runs, not every such curve was filed as active; the % refers to the signal ratio)
Procedure, shortened: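 Cell line: CellSensor HRE-bla ME-180; 2,000 cells/well; 0.5% dialyzed FBS; 5 h preincubation; DMSO compound pin transfer; 17 h, 37C, 5% CO2; CCF4-AM added; bla FRET signal scored for activation.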

[20] = qHTS assay to identify small molecule antagonists of the estrogen related receptor (ERR) signaling pathway from Tox21 library (AID 1224848)
Procedure, shortened: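 Luminescent reporter read-out (ONE-Glo) from NTP's ERR cell line after 18 h treatment at 37 C with DMSO-dissolved Tox21 compounds; cells pre-plated 6 h beforehand at 2,000 per well.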

CCOC(=O)OC(C)OC(=O)[C@@H]1N2C(=O)[C@@H](NC(=O)[C@H](N)c3ccccc3)[C@H]2SC1(C)C (stereo partly drawn)
Potency [1]: inactive
Potency [2]: inactive
Potency [3]: inactive
Potency [4]: inactive
Potency [5]: inactive
Potency [6]: inactive
Potency [7]: inactive
Potency [8]: inactive
Potency [9]: inactive
Potency [10]: inactive
Potency [11]: inactive
max response [12]: -0.757%
Potency [13]: inactive
Potency [14]: inactive
Potency [15]: inactive
Potency [16]: inactive

C=CCc1ccccc1OCC(O)CNC(C)C (stereo not drawn)
Potency [1]: inactive
Potency [2]: inactive
Potency [3]: inactive
Potency [4]: inactive
Potency [5]: inactive
Potency [6]: inactive
Potency [7]: inactive
Potency [8]: inactive
Potency [9]: inactive
Potency [10]: inactive
Potency [11]: inactive
max response [12]: -5.29%
Potency [13]: inactive
Potency [14]: inactive
Potency [17]: inactive
Potency [15]: inactive
Potency [16]: inactive

OC(CCN1CCCC1)(c1ccccc1)C1CCCCC1 (stereo not drawn)
Potency [1]: inactive
Potency [2]: inactive
Potency [3]: inactive
Potency [4]: inactive
Potency [5]: inactive
Potency [6]: inactive
Potency [7]: inactive
Potency [8]: inactive
Potency [9]: inactive
Potency [10]: inactive
Potency [11]: inactive
max response [12]: -3.9%
Potency [13]: inactive
Potency [14]: inactive
Potency [15]: inactive
Potency [16]: inactive

OCCN1CCN(CCCN2c3ccccc3Sc3ccc(Cl)cc32)CC1
Potency [1]: inactive
Potency [2]: 15.1 µM (active)
Potency [3]: inactive
activity change, positive = activation [18]: -48% [at 42.5 µM]
Potency [5]: 23.9 µM (active)
Potency [6]: 23.9 µM (active)
Potency [7]: inactive
Potency [8]: 23.9 µM (active)
Potency [9]: 26.8 µM (active)
Potency [10]: 23.9 µM (active)
Potency [11]: 23.9 µM (active)
Potency [12]: 23.9 µM (active)
Potency [14]: 21.3 µM (active)
Potency [17]: 23.9 µM (active)
Potency [15]: 15.1 µM (active)
Potency [16]: 19 µM (active)

CN(C)CCN1C(=O)c2ccccc2N(C)c2ccccc21
Potency [1]: inactive
Potency [2]: inactive
Potency [3]: inactive
outcome [19]: inactive
Potency [4]: inactive
Potency [5]: inactive
Potency [6]: inactive
Potency [7]: inactive
Potency [8]: inactive
Potency [10]: inactive
Potency [11]: inactive
max response [12]: -6.83%
Potency [13]: inactive
Potency [14]: inactive
Potency [17]: inactive
Potency [15]: inactive
Potency [16]: inactive

CC(C)C(O)(c1ccc(OC(F)(F)F)cc1)c1cncnc1 (stereo not drawn)
Potency [1]: 48.4 µM (active)
Potency [2]: inactive
Potency [3]: inactive
outcome [19]: inactive
Potency [4]: inactive
Potency [5]: inactive
Potency [7]: inactive
Potency [8]: inactive
Potency [9]: inactive
Potency [11]: inactive
Potency [13]: inactive
Potency [14]: inactive
Potency [17]: inactive
Potency [15]: inactive
Potency [16]: inactive

c1ccc2c(c1)CCc1ccccc1N2
Potency [1]: inactive
Potency [2]: inactive
Potency [3]: inactive
outcome [19]: inactive
Potency [4]: 101 µM (active)
Potency [5]: inactive
Potency [6]: inactive
Potency [7]: inactive
Potency [8]: inactive
Potency [11]: inactive
max response [12]: -22.1% and -5.28%
Potency [13]: inactive
Potency [14]: inactive
Potency [17]: inactive
Potency [15]: inactive
Potency [16]: inactive

CCC1NC(=O)c2cc(S(N)(=O)=O)c(Cl)cc2N1 (stereo not drawn)
Potency [1]: inactive
Potency [2]: inactive
Potency [3]: inactive
outcome [19]: inactive
Potency [4]: inactive
Potency [5]: inactive
Potency [6]: inactive
Potency [7]: inactive
Potency [8]: inactive
Potency [10]: inactive
Potency [11]: inactive
max response [12]: 6.45%
Potency [13]: inactive
Potency [14]: inactive
Potency [15]: inactive
Potency [16]: inactive

Cc1cscn1
Potency [1]: inactive
Potency [2]: inactive
Potency [3]: inactive
outcome [19]: inactive
Potency [4]: inactive
Potency [5]: inactive
Potency [6]: inactive
Potency [7]: inactive
Potency [8]: inactive
Potency [9]: inactive
Potency [11]: inactive
max response [12]: 11.3%
Potency [13]: inactive
Potency [14]: inactive
Potency [15]: inactive
Potency [16]: inactive

CCC(C)COC(=O)CC(C)C (stereo not drawn)
Potency [1]: inactive
Potency [2]: 19.5 µM (active)
Potency [3]: inactive
Potency [4]: inactive
Potency [5]: inactive
Potency [6]: inactive
Potency [7]: inactive
Potency [8]: inactive
Potency [9]: inactive
Potency [10]: inactive
Potency [11]: inactive
Potency [13]: inactive
Potency [17]: inactive
Potency [15]: 54.9 µM (active)
Potency [16]: 49 µM (active)

CCCCC(CC)COP(=O)(O)O (stereo not drawn)
Potency [1]: inactive
Potency [2]: 12.5 µM (active)
Potency [3]: inactive
outcome [19]: inactive
Potency [4]: inactive
Potency [5]: inactive
Potency [7]: inactive
Potency [10]: inactive
Potency [11]: inactive
Potency [14]: inactive
Potency [17]: inactive
Potency [15]: inactive
Potency [16]: inactive

Nc1ncnc2c1ncn2[C@H]1CC[C@@H](CO)O1
Potency [1]: inactive
Potency [2]: inactive
Potency [3]: inactive
outcome [19]: inactive
Potency [5]: inactive
Potency [6]: inactive
Potency [7]: inactive
Potency [9]: inactive
Potency [10]: inactive
Potency [11]: inactive
max response [12]: 18.9%
Potency [13]: inactive
Potency [14]: inactive
Potency [17]: inactive
Potency [15]: inactive
Potency [16]: inactive

O=C(O)c1cccc(-c2noc(-c3ccccc3F)n2)c1
Potency [1]: inactive
Potency [2]: inactive
Potency [3]: inactive
outcome [19]: inactive
Potency [5]: inactive
Potency [6]: inactive
Potency [7]: inactive
Potency [8]: inactive
Potency [9]: inactive
Potency [11]: inactive
max response [12]: 2.77%
Potency [13]: inactive
Potency [14]: inactive
Potency [17]: inactive
Potency [15]: inactive
Potency [16]: inactive

Cc1cc2c(OCC(CNC(C)(C)C)OC(=O)c3ccccc3)cccc2[nH]1 (stereo not drawn)
Potency [1]: 26.6 µM (active)
Potency [2]: inactive
Potency [3]: inactive
outcome [19]: inactive
Potency [4]: inactive
Potency [5]: inactive
Potency [7]: inactive
Potency [8]: inactive
Potency [10]: inactive
Potency [11]: inactive
max response [12]: -21.5%
Potency [13]: inactive
Potency [14]: inactive
Potency [17]: inactive

CC(C)c1nc(CN(C)C(=O)N[C@H](C(=O)N[C@@H](Cc2ccccc2)C[C@H](O)[C@H](Cc2ccccc2)NC(=O)OCc2cncs2)C(C)C)cs1
Potency [1]: inactive
Potency [2]: 9.52 µM (active)
Potency [3]: inactive
outcome [19]: inactive
Potency [20]: 21.1 µM (active)
activity change, positive = activation [18]: -41.1% [at 42.5 µM]
Potency [5]: inactive
Potency [6]: 21.3 µM (active)
Potency [7]: inactive
Potency [11]: inactive
Potency [12]: 21.3 µM (active)
Potency [14]: inactive
Potency [15]: inactive
Potency [16]: 21.3 µM (active)

COc1ccccc1Oc1c(NS(=O)(=O)c2ccc(C(C)(C)C)cc2)nc(-c2ncccn2)nc1OCCO
Potency [1]: inactive
Potency [2]: inactive
Potency [3]: inactive
outcome [19]: inactive
activity change, positive = activation [18]: -21.1% [at 42.5 µM]
Potency [5]: inactive
Potency [6]: inactive
Potency [7]: inactive
Potency [8]: inactive
Potency [9]: inactive
Potency [10]: inactive
Potency [11]: inactive
max response [12]: -19.3%
Potency [13]: inactive
Potency [14]: inactive
Potency [17]: inactive
Potency [15]: inactive
Potency [16]: inactive

CCCCN1CCCC1C(=O)Nc1c(C)cc(C)cc1C (stereo not drawn)
Potency [1]: inactive
Potency [2]: inactive
Potency [3]: inactive
outcome [19]: inactive
Potency [4]: inactive
Potency [5]: inactive
Potency [7]: inactive
Potency [8]: inactive
Potency [9]: 16.9 µM (active)
Potency [11]: inactive
Potency [13]: 15.1 µM (active)
Potency [17]: inactive

Source: PubChem BioAssay (Tox21)
